HCMV inh: qHTS Assay for inhibitors of the human cytomegalovirus (HCMV). HFF cells, HCMV-luciferase reporter, 72 h; active compounds read low. actives 4.5% (n = 410,000). activity change, negative = inhibition, % at 57.5 µM; in the data active = activity change below about -60%; inconclusive = no clear call, values can overlap the other calls; inactive = above about -39%
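Two-dose cell screen: HFF monolayers treated with compounds and infected with luciferase-expressing HCMV at 1 PFU/cell, 72 h at 37C, then lysed for luciferase measurement.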
Vaccinia Venus: qHTS for Stage-Specific Inhibitors of Vaccinia Orthopoxvirus: Venus Reporter Primary qHTS; Vaccinia virus Venus reporter expression, fluorescence; Potency, µM (top dose mostly 36.5 µM), hits mostly inhibitors; actives 0.46% (n = 330,000); AID 720580, 2013; calls by dose curve; tested in A549 cells; also: nearly all actives have a fitted effect of over 30% in size
HCV inh: qHTS Assay for Inhibitors of Hepatitis C Virus (HCV); Huh7.5.1 HCVcc-Cre infection, luciferase reporter, 44 h; Potency, µM (highest dose often 41.8 µM), hits mostly inhibitors; actives 3.4% (n = 340,000); AID 651820, 2012; active = well fitted inhibition curve with a large enough effect; inconclusive = small, poorly fitted or top-dose-only effect, or another doubt; inactive = no such curve, though single readings can be large or run the other way
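A cell-based infection assay in which seeded cells (1,000 per well) receive test compound after 4 h, are inoculated with HCVcc-Cre at approximately 0.5 moi, and are incubated 44 h before luminescence detection.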
VACV mCherry inh: qHTS for Stage-Specific Inhibitors of Vaccinia Orthopoxvirus: mCherry Reporter Primary qHTS. Vaccinia virus mCherry reporter infection, fluorescence. Potency, µM (doses to about 36.5 µM), most hits filed as inhibitors. actives 0.63% (n = 310,000); calls by dose curve; tested in A549 cells; also: nearly all actives have a fitted effect of over 35% in size
FMDV antiviral: High Throughput Screening for Foot and Mouth Disease Virus Antivirals | FMDV antiviral cell-based qHTS | actives 1.2% (n = 410,000) | Potency, µM (highest dose often 57.9 µM), most hits filed as inhibitors; calls by dose curve; tested in HEK293T cells; also: read-out not given here; nearly all actives have a fitted effect of over 45% in size
Hits are given with their value; . = inactive; ? = inconclusive; / = no result given; [ ] = dose if it differs, or a comment. An excerpt weighted towards active compounds, which were near 7.3% of everything screened.

SMILES | HCMV inh | Vaccinia Venus | HCV inh | VACV mCherry inh | FMDV antiviral
COc1ccc(-c2nn(-c3ccccc3)cc2/C=C2/SC(=S)N(CCC(=O)O)C2=O)c(C)c1 | . | . | . | . | 31.6µM
CC(C)CN(C(=O)COC(=O)CN1C(=O)c2ccccc2C1=O)c1c(N)n(Cc2ccccc2)c(=O)[nH]c1=O | . | . | . | . | .
CC(=O)NCCNC(=O)c1nnc2n1CCN(C(=O)C1CCCCC1)C2 | . | / | / | / | /
Cc1ccc(NC(=O)C2CCN(S(=O)(=O)c3cccs3)CC2)cc1 | . | . | . | . | .
COc1ccccc1N1CCN(C(=O)c2ccc3c(c2)N(Cc2cc(C)ccc2C)C(=O)c2ccccc2S3(=O)=O)CC1 | -67 | . | / | . | .
Cc1cccc(NS(=O)(=O)c2c(C)nc3sccn3c2=O)c1C | . | . | / | . | .
O=c1cc(-c2ccccc2)oc2ccccc12 | . | . | ? | . | .
C[C@H](CO)N1C[C@H](C)[C@@H](CN(C)Cc2ccc(Cl)c(Cl)c2)Oc2c(NC(=O)Cc3ccccc3)cccc2C1=O | . | ? | . | 5.6µM | .
Oc1cc(NCCN2CCOCC2)cc2cccnc12 | -87 | / | / | / | ?
CCN(CC)C(=O)CC(c1ccc(F)cc1)c1ccc(OC)cc1 (centres undefined) | -67 | . | . | . | .
O=C(/C=C/c1ccc(Cl)cc1)NCc1ccco1 | -64 | ? | . | ? | .
CCCC(=O)Nc1ccc(C(=O)N/N=C/c2ccc([N+](=O)[O-])o2)cc1 | -95 | ? | ? | ? | ?
COC(=O)c1cc2c(C)nn(-c3ccccc3)c2s1 | . | . | 6.3µM | / | .
Cc1cc(C)n(-c2ccc(C(=O)Nc3cc(S(=O)(=O)N(C)C)ccc3Cl)cc2)n1 | ? | . | ? | ? | 28µM
O=C(NC(=S)NNC(=O)c1ccccc1O)c1cccs1 | ? | . | 8.9µM | ? | .
CC(=O)Cc1cc(O)c2ccccc2c1OC(=O)c1ccccc1 | -73 | . | . | ? | .
COC(=O)C1CCN(S(=O)(=O)c2ccc(N3CCCCS3(=O)=O)cc2)CC1 | . | . | / | . | .
CCC(C)n1c(O)c(/C=N/Nc2ccccc2)c(=O)[nH]c1=S (centres undefined) | -80 | . | . | ? | .
Cc1cc(Cl)n2c(nc3cc(F)c(F)cc32)c1C#N | -99 | . | ? | ? | 18µM
Cc1nc2ccccc2c(=O)n1/N=C/c1c(O)ccc2ccccc12 | . | ? | . | 13µM | .
O=C(Nc1ccc2oc(-c3cccnc3)nc2c1)c1cccnc1 | . | / | . | / | .
CCOc1ccc2[nH]c(C(=O)N/N=C/c3ccc(OC)cc3)cc2c1 | . | ? | ? | ? | .
O=C(NNc1nc(-c2ccccc2)cs1)c1ccc(F)cc1 | -80 | . | . | . | .
CSc1nn(CC(=O)Nc2cc(C)ccc2C)c(N)c1S(=O)(=O)c1ccccc1 | ? | . | / | . | ?
COC(=O)c1cn(C(=O)c2ccc(C)cc2)c2ccccc12 | . | / | . | / | .
SMILES | HCMV inh | Vaccinia Venus | HCV inh | VACV mCherry inh | FMDV antiviral
O=S(=O)(NCC(Nc1ccc(Cl)cc1)c1ccccc1)c1ccc(Cl)cc1 (centres undefined) | ? | ? | ? | . | .
Cc1ccccc1OCc1nnc(SCC(=O)Nc2ccc3nc(SCC(=O)Nc4ccccc4)sc3c2)n1C | . | . | 1.12µM | . | .
CC(=O)Oc1ccccc1C(=O)Nc1ccccc1 | . | / | / | / | .
Cc1ccccc1C(=O)Nc1ccnn1C1CCN(C(C)Cc2ccccc2F)CC1 (centres undefined) | . | / | 10µM | / | .
Fc1ccc(CN(Cc2ccccc2)C(c2cccs2)c2nnnn2C2CCCCC2)cc1 (centres undefined) | -77 | . | ? | . | .
O=C(c1ccc(-c2cc3ccccc3oc2=O)cc1)N1CCN(c2ccc(Cl)cc2[N+](=O)[O-])CC1 | ? | . | 10µM | . | .

Bioassay records from PubChem.
